In PubChem BioAssay (Tox21):
Inconclusive results are not listed. The source made the active and inactive calls. The call rests on the fitted dose curve; in most records, active means well fitted activation curve with a large enough effect in the repeat runs; inconclusive means weak or mixed curves, or effect the other way; inactive means no such curve, though single readings can be large or run the other way.

test: qHTS assay to identify small molecule agonists of the retinoic acid receptor (RAR) signaling pathway (AID 1159553); conditions: C3RL4 RARE luciferase reporter, agonist, 6 h; series mostly up to 73.3 µM; activation: at the top concentration
Outline: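 Compounds dissolved in DMSO were pinned onto C3RL4 cells seeded the previous day, and plates were held 6 hr at 37 C. RARE-driven luciferase output was then read by luminescence.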
On the % scale 0 is the no-effect control and ±100 the full control effect; potency means the concentration at half of the fitted maximal effect.

| Structure (SMILES) | activation | Potency |
| --- | --- | --- |
| OCCCCCCO | 0.667% [at 94.8 µM] (inactive) |  |
| c1ccc(SCCSc2ccccc2)cc1 |  | 6.06 µM (active) |
| Cc1ccccc1Br | 0.0094% (inactive) |  |
| C(=C(c1ccccc1)c1ccccc1)c1ccccc1 | -5.93% (inactive) |  |
| COC(=O)c1ccc(C(=O)OC)c(C(=O)OC)c1 | 2.38% (inactive) |  |
| CCCCCC[C@@H](CCC)C(=O)O | -3.69% (inactive) |  |
| CCCCc1ccc2cccc(S(=O)(=O)O)c2c1 | 0.588% (inactive) |  |
| C1=C\CC/C=C\CC/C=C\CC/1 | 1.04% (inactive) |  |
| COC(=O)C1=C(C)NC(C)=C(C(=O)OCC(C)=O)C1c1ccccc1[N+](=O)[O-] (stereo not drawn) | 0.112% (inactive) |  |
| CCN1CCCC1CNC(=O)c1cc(S(N)(=O)=O)ccc1OC (stereo not drawn) | -0.27% (inactive) |  |
| COc1ccc(N=[N+]([O-])c2ccc(OC)cc2)cc1 |  | 0.027 µM (active) |
| CNC(=O)c1c(I)c(NC(=O)CCCCC(=O)Nc2c(I)c(C(=O)O)c(I)c(C(=O)NC)c2I)c(I)c(C(=O)O)c1I | 1.9% (inactive) |  |
| CC1=CC(=O)CCC1 | 1.23% (inactive) |  |
| COc1ccc(COC=O)cc1 | -1.3% (inactive) |  |
| O=S(=O)(O)c1ccccc1O | -3.13% (inactive) |  |
| CC(C)c1cccc(C(C)C)c1N | -2.06% (inactive) |  |
| O=C(O)C(O)[C@H](O)[C@@H](O)[C@H](O)[C@H](O)CO (stereo partly drawn) | -0.318% [at 94.8 µM] (inactive) |  |
| Cc1c(C)n(CCN(C)C)c2ccc(C(=O)OCCN(C)C)cc12 | 2.85% (inactive) |  |
